MazEF act: MazEF (E. coli) toxin RNase activation; FAM/BHQ RNA-DNA oligo cleavage fluorescence, 5 h; activation, % at 20 µM; actives 0.32% (n = 350,000); in the data active = activation above about 50%
Target sequence (P0AE70 whole entry, looked up): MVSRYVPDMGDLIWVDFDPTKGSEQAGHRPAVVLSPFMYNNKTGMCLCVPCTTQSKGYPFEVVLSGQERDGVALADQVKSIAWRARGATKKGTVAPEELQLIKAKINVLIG
Y pestis TopoI: inhibitors of Yersinia pestis topoisomerase I; Y. pestis Topo-I cleavage product accumulation, plate reader; activity, % at 10 µM; actives 0.064% (n = 360,000); in the data active = activity above about 50%, passing the limit was not always enough
PriA SSB inh: inhibitors of Klebsiella pneumoniae PriA binding to SSB C-terminal tail; actives 0.6% (n = 430,000); AlphaScreen SSBct-PriA binding, biotinylated peptide; AID 1272365; inhibition, % at 33 µM; in the data active = inhibition mostly above about 37%, no sharp cut-off; inactive = mostly below about 20%
SARS 3CLpro inh: SARS-CoV 3CLpro protease inhibition; P0C6X7; recombinant SARS-CoV 3CLpro, quenched FRET peptide cleavage; inhibition, % at 6 µM; actives 0.14% (n = 290,000); in the data active = inhibition above about 12%
Hits are given with their value; i = inactive; nt = no result given; + = active, no number; ! = not confirmed by another sample. An excerpt weighted towards active compounds, which were near 0.9% of everything screened.

SMILES	MazEF act	Y pestis TopoI	PriA SSB inh	SARS 3CLpro inh
COC(=O)CCN(C(=O)c1ccc(N2CCCCC2)c([N+](=O)[O-])c1)c1ccccn1	i	i	i	i
COCCN1CCCc2ccc(NC(=O)c3ccc(Br)cc3)cc21	nt	nt	61	nt
C=CCSc1cccc2cccnc12	nt	nt	125	nt
CCOc1ccccc1NC(=O)CSc1nccn1-c1ccc(C(=O)NCc2cccs2)cc1	nt	nt	40	nt
Cc1ccc(S(=O)(=O)N2CCN(CC(=O)NN=Cc3ccco3)CC2)cc1	nt	nt	i	nt
O=S(=O)(O)c1cc(O)c(N=Nc2ccc(O)cc2O)c2ccccc12	i	i	87.2	nt
O=C(CSc1cccc2cccnc12)N1CCCC1	i	i	79	i
COc1ccc(NC(=O)C(=O)NCC(c2ccc3c(c2)CCN3C)N(C)C)c(OC)c1 (configuration not stated)	nt	nt	i	nt
O=C(CSc1nccn1-c1ccccc1)N1CCCc2ccccc21	nt	nt	72	nt
CN(C)C(=O)CSc1cccc2cccnc12	i	i	94	i
O=C(CSc1nnc(-c2cccs2)n1-n1cccc1)Nc1ccc(OC(F)F)cc1	nt	nt	i	nt
C/C=C/C(=O)Nc1cc(C)nn1-c1nc2c(c(=O)[nH]1)CCC2	nt	nt	i	nt
CN(C)S(=O)(=O)c1ccc(C(=O)NCCS(=O)(=O)N2CCc3ccccc3C2)cc1	nt	nt	i	nt
COc1ccc2nc(-c3ccc(Cl)c(NC(=O)c4cccc(OC)c4OC)c3)cn2n1	nt	nt	i	nt
CC(C)/C=C1\CC/C(=C\c2ccc(N(C)C)cc2)C1=O	419.4	i	i	i
Cc1cc(C)n(-c2nnc(C)c(=O)[nH]2)n1	i	i	74	i
COc1ccc(C(=O)Nc2nnc(C)s2)cc1S(=O)(=O)N1CCOCC1	i	i	i	nt
O=C(CCCNS(=O)(=O)c1ccc(Cl)c(Cl)c1)NCCc1ccccn1	i	i	i	i
O=C(CCN1CCN(C(c2ccccc2)c2ccccc2)CC1)N/N=C/c1cccc([N+](=O)[O-])c1	nt	nt	i	nt
CC(NC(=O)OC(C)(C)C)C(=O)Oc1ccc2ccc(=O)oc2c1 (configuration not stated)	i	i	i	i
CCN1CCN(c2ccc(S(=O)(=O)N3CCOCC3)cc2NC(=O)C(C)Oc2cccc(Cl)c2)CC1 (configuration not stated)	i	i	nt	nt
c1coc(CNc2nc(N3CCCCC3)nc3ccccc23)c1	i	i	i	i
CC(=NNc1nc2ccccc2o1)c1cc2ccccc2cn1	i	i	41	nt
COc1ccccc1C1NC=C([N+](=O)[O-])C=C1[N+](=O)[O-] (configuration not stated)	i	i	45	i
COc1ccc(N2CCN(Cc3csc(C)c3-c3ccc(C)cc3)CC2)cc1	i	i	90.6	i
SMILES	MazEF act	Y pestis TopoI	PriA SSB inh	SARS 3CLpro inh
COc1ccc(-c2nc(C#N)c(N3CCN(C)CC3)o2)cc1	nt	nt	54.2	nt
COc1ccc2nc(-c3ccc(NC(=O)COc4ccc(Cl)cc4)cc3)cn2n1	nt	nt	i	nt
Nc1ccccc1Nc1cc(-c2cccc(Cl)c2)nn1-c1ccccc1	i	i	58.2	i
CO[C@@H](CNC(=O)c1ccc2c(c1)OCO2)c1ccc(Cl)s1	nt	nt	i	nt
CN1C(=O)c2cc(NC(=O)c3ccc4c(c3)OCO4)ccc2Oc2ccccc21	nt	nt	i	nt
CC(=O)n1cc(/C=C2/N=C(c3ccccc3)OC2=O)c2ccccc21	149	i	i	i
COc1ccc(Cl)c2sc(NCc3ccccc3)nc12	nt	nt	i	nt
Clc1ccc(COC(Cn2ccnc2)c2ccc(Cl)cc2Cl)c(Cl)c1 (configuration not stated)	i	59.6!	i	i
CCOC(=O)c1c(C(C)(C)C)oc2ccc(OCC(N)=O)cc12	nt	nt	i	nt
CC1CCc2cccc3c2N1c1cc(C#N)c(C#N)cc1O3 (configuration not stated)	84	i	i	i
O=C(NCC1CCCN(c2nccs2)C1)c1cc2ccccc2o1 (configuration not stated)	nt	nt	i	nt
Cc1c(Cl)ccc2sc(NC(=O)C3=COCCO3)nc12	nt	nt	i	nt
Cc1cccc(NC(=O)CSc2nccc(N3CCCCCC3)n2)c1C	nt	nt	i	nt
CN(C)NC(=S)Nc1ccc2nc(-c3ccccn3)c(-c3ccccn3)nc2c1	i	i	78.9	i
CC(C)c1nnc(N2C(=O)C(O)=C(C(=O)c3cccs3)C2c2ccccc2)s1 (configuration not stated)	172.0	i	i	i
CCn1c(C2CCN(C(=O)C3(c4ccccc4)CCOCC3)CC2)nn(CCOC)c1=O	nt	nt	i	nt
CCOC(=O)c1c(NC(=S)Nc2ccc(Cl)cc2)sc2c1CCN(C)C2	171	i	i	i
Fc1cccc(CCN2C(=S)NC[C@@H]2CC2CCCCC2)c1	i	52	i	nt
Cc1nc(NC(=O)c2cccc(-c3cc4ccccc4oc3=O)c2)ccc1Br	84	i	i	i
CCCCOCCCn1c(NS(=O)(=O)c2ccc(F)cc2)c(S(=O)(=O)c2ccc(C)cc2)c2nc3ccccc3nc21	nt	nt	67	nt
CN(C)S(=O)(=O)c1ccc(C(=O)NCC(O)(c2ccco2)C2CC2)cc1 (configuration not stated)	nt	nt	i	nt
O=C([C@H]1CCCN(S(=O)(=O)c2cccs2)C1)N(Cc1ccco1)c1nc2ccccc2s1	nt	nt	i	nt
C#CCSc1cccc2cccnc12	nt	nt	i	nt
N#Cc1nc(COc2ccccc2Cl)oc1N1CCCC1	i	i	i	i
COc1ccc(C(=O)Nc2nc(C)c(C(C)=O)s2)cc1S(=O)(=O)N1CCOCC1	69	i	i	nt
SMILES	MazEF act	Y pestis TopoI	PriA SSB inh	SARS 3CLpro inh
CCOc1cc(C(=O)Nc2nnc(-c3ccc4c(c3)OCO4)o2)cc(OCC)c1OCC	nt	nt	i	nt
CCOC(=O)C1CCN(c2csc3ccc(F)cc3c2=O)CC1	nt	nt	i	nt
COc1cccc2sc(NNC(=O)c3cc(-c4cccs4)nc4ccccc34)nc12	nt	nt	i	nt
Cc1noc(C)c1C(=O)Nc1ccn2nccc2c1	nt	nt	i	nt
CCCOc1ccc(/C=N\NC(=O)Cc2nc3ccccc3[nH]2)cc1	nt	nt	i	nt
O=[N+]([O-])c1ccc(N2CCCC2)c2ccncc12	i	i	i	i
CCOc1cc(C(=O)N2CCC3(CC2)CC(=O)c2ccccc2O3)cc(OCC)c1OCC	nt	nt	i	nt
CCCNC(=O)Cn1c(=O)/c(=C\c2ccc(-c3ccc([N+](=O)[O-])cc3)o2)s/c1=C\C(=O)C(C)(C)C	86	i	nt	i
COc1ccccc1NC(=O)C1=C(C)Nc2nc(-c3cccs3)nn2C1c1cccc(O)c1 (configuration not stated)	i	i	i	i
COc1ccc(S(=O)(=O)N2CCOC2CNC(=O)C(=O)NCCCn2ccnc2)cc1 (configuration not stated)	nt	nt	102	nt
O=c1c2nnn(Cc3ccccc3Cl)c2ncn1Cc1nc(-c2ccc(C(F)(F)F)cc2)no1	nt	nt	i	nt
Cc1ccc(C)c(OC(C)C(=O)Nc2ccc(S(=O)(=O)Nc3nccs3)cc2)c1 (configuration not stated)	i	i	i	i
O=c1[nH][nH]c(=O)c2ncccc12	nt	nt	61	nt
Oc1ccccc1Nc1nc(NCc2ccccc2)c2ccccc2n1	57	i	50	i
